# Rv3671c inh = inhibits the M. tuberculosis serine protease Rv3671c. inhibition, % at 5.96 µM. 320,000 compounds, 0.048% hits; in the data active = inhibition above about 38%;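 note: extracellular domain of Rv3671c used as enzyme; 0% = enzyme with DMSO and 100% = no enzyme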
# UGM FP inh = blocks M. tuberculosis UGM enzyme | P9WIQ1 | purified UGM, fluorescence polarization probe displacement | inhibition, % at 10 µM | 320,000 compounds, 0.06% hits; in the data active = inhibition above about 10%, passing the limit was not always enough; inconclusive = no clear call, values can overlap the other calls
# Target sequence (P9WIQ1 whole entry, looked up): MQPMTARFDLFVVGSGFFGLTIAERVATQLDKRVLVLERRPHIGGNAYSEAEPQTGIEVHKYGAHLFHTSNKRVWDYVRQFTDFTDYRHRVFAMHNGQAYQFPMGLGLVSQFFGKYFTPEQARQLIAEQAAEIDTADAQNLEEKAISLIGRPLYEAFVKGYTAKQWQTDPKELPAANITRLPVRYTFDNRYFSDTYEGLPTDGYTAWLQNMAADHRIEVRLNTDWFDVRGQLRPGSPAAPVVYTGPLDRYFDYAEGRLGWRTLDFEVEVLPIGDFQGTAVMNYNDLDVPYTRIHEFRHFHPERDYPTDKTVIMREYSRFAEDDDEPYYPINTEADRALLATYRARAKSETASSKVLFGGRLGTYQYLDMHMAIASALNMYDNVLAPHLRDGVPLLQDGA
# Mtb betalactam = beta-lactam sensitization of Mtb H37Rv; M. tuberculosis H37Rv growth with meropenem, percent inhibition; inhibition, % at 25 µM; 330,000 compounds, 0.27% hits; AID 434955; call rule not given here;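 note: growth measured after seven days incubation then overnight dye step; 0% = bacteria only wells and 100% = bacteria with antibiotic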
# GDH-TPI inh = counter-screen for M. tuberculosis FBA inhibitors: GDH-TPI coupled enzymes. 360,000 compounds, 1.2% hits. inhibition, % at 4.8 µM. AID 588335. GDH-TPI coupled enzyme counterscreen, NADH absorbance; in the data active = inhibition above about 30%;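 note: 0% = DMSO wells and 100% = wells lacking the enzyme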
# FBA Mtb inh = Mtb fructose-bisphosphate aldolase inhibition. P9WQA3. inhibition, % at 1 µM. purified M. tuberculosis FBA, fluorescence read-out. 360,000 compounds, 2.3% hits. AID 588726; in the data active = inhibition above about 27%;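 note: 0% = vehicle and 100% = reference inhibitor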
# RecA intein inh = inhibitors of M. tuberculosis RecA intein splicing; P9WHJ3; cell-free RecA intein splicing, fluorescence; inhibition, % (test concentration not listed); 290,000 compounds, 0.75% hits; AID 2221; in the data active = inhibition above about 30%; inconclusive = no clear call, values can overlap the other calls;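 note: 0% = vehicle wells and 100% = reference inhibitor control wells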
# * = called active by the depositor; ? = inconclusive; nt = no result shown; + = active, no number. Shown are actives, neighbours in structure and some others; about 4% of the full set was active somewhere.
SMILES,Rv3671c inh,UGM FP inh,Mtb betalactam,GDH-TPI inh,FBA Mtb inh,RecA intein inh
CC1(CC(=O)N/N=C/c2ccc(-c3ccc(Cl)cc3)o2)OCCO1,-11.6,-1.3,96.4,54.6*,0.2,-0.1
CCCC(=O)Nc1ccc(Cc2ccc(NC(=O)CCC)c(C(=O)O)c2)cc1C(=O)O,-5.3,11.3*,-3.4,-1.0,3.8,-4.7
COc1cccc2[nH]c3c(=O)n(CCCN4CCOCC4)cnc3c12,-0.7,1.8,-1.8,22.2,147.4*,2.0
COc1ccc(Cl)cc1NC(=O)CN1CCC(NC(=O)C2CC2)CC1,-6.7,2.9,0.9,5.8,-1.4,1.9
O=c1[nH]c(/C=C/c2ccc(Br)cc2)nc2ccccc12,6.4,2.5,-7.1,-1.7,-0.1,-3.2
COc1ccc(S(=O)(=O)N2CCC(C(=O)N[C@@H](C)C(=O)NCc3ccco3)CC2)cc1,nt,nt,nt,-0.9,1.0,nt
Clc1cc2nc3ccccn3c2cc1Cl,-6.8,2.3,-5.6,12.2,139.9*,-1.0
C[n+]1ccccc1/C=C/c1ccc([N+](=O)[O-])cc1,-1.6,0.4,?,34.6*,-0.8,0.3
CSc1ccc(/C=N/Nc2nc(C)cc(C)n2)cc1,7.6,0.8,-3.1,32.8*,-6.3,-2.0
C[C@H](NC(=O)C1CC(=O)N(c2ccc3c(c2)OCCO3)C1)C(=O)NCc1ccco1 (stereo partly drawn),-0.6,1.7,-1.1,-0.3,0.6,-2.1
COc1ccc(/C=C/c2c(-c3ccc(OC)cc3)sc3ccc(N4CCOCC4)cc23)cc1,-0.4,-1.6,-2.6,23.1,4.4,-2.1
CN1c2ccccc2-c2nc3ccccc3n2C1c1ccccn1 (stereo not drawn),0.5,-0.8,70.7,8.9,46.9*,-85.4
CSc1ncccc1C(=O)NCC12CC3CC(CC(C3)C1)C2,-7.8,-1.0,4.4,-1.2,-1.6,-0.2
CC(C)NC(=O)N(C)C[C@H]1Oc2ccc(NC(=O)C3CC3)cc2C(=O)N([C@H](C)CO)C[C@@H]1C,1.9,4.1,-6.8,11.8,5.3,nt
CCCc1cc(=O)oc2c(C)c(OCC(=O)NCCCn3ccnc3)ccc12,5.5,-1.8,7.5,6.6,10.9,-3.0
O=C(CNC(=O)c1cccs1)Nc1ccncc1,-6.8,-0.6,3.1,-0.7,0.4,0.2
CN1c2ccccc2-c2nc3ccccc3n2C1c1ccncc1 (stereo not drawn),3.5,2.8,-0.8,20.1,11.7,-4.5
CC(=O)N1CCN(Cc2cc(=O)oc3ccc4ccccc4c23)CC1,nt,nt,nt,nt,4.2,nt
CN(C)CCOc1ccc2c(c1)C(=O)C(=Cc1ncc([N+](=O)[O-])n1C)C2,nt,nt,nt,31.6*,2.5,nt
COc1ccc(NC(=O)CN(C)C(=O)c2ccccc2OC)cc1,nt,3.1,5.9,3.8,-0.7,-0.8
Cc1ccc(Cl)cc1-c1cc(C(=O)N2CCN(c3ccncc3)CC2)[nH]n1,nt,nt,nt,6.2,4.9,nt
COc1cccc2[nH]c3c(N4CCC(C)CC4)ncnc3c12,11.3,-1.6,-11.6,25.4,18.7,2.0
COc1ccccc1Cn1c(-c2ccco2)nc2nc3ccccc3nc21,-1.2,1.3,-4.0,18.1,11.2,-2.9
COc1ccc(-c2ccc(C(=O)NCC3CCOCC3)c3occc23)c(C)c1,nt,nt,nt,-4.4,131.9*,nt
O=C(CCc1ccncc1)N1CCCC(Nc2ccc(F)c(F)c2)C1 (stereo not drawn),0.2,-1.4,-11.6,-6.8,0.1,-3.7
SMILES,Rv3671c inh,UGM FP inh,Mtb betalactam,GDH-TPI inh,FBA Mtb inh,RecA intein inh
CCOC(=O)C1CCN(C2=C(NS(=O)(=O)c3ccc(Cl)cc3)C(=O)c3ccccc3C2=O)CC1,9.5,0.2,2.9,0.3,129.0*,13.7
O=C(C1=C[C@@H](c2ccccc2)C[C@@H](OCc2ccc(CO)cc2)O1)N1CCCCCCC1,-2.6,0.6,-3.9,-3.1,0.7,6.5
Cc1c(CC(=O)NCC(C)C)c(=O)oc2cc3c(cc12)CCC(C)(C)O3,-6.9,-2.6,4.1,15.5,140.1*,0.1
Cc1nc2c(-c3ccccc3)cnn2c(N)c1-c1ccccc1,nt,3.5,29.9,1.9,12.4,10.8
CCOc1ccc(Nc2nc3ccccc3n3cnnc23)cc1,-0.2,nt,-4.2,32.5*,-1.3,3.0
CC1CCCCN1C(=O)c1cc2c(=O)n3ccccc3nc2s1 (stereo not drawn),0.1,0.2,-1.2,19.5,100.7*,-1.6
CCOc1ccccc1-n1c(N)c(C(N)=O)sc1=S,3.9,-0.5,?,31.5*,-1.9,4.0
CCN(CC)CC(C)(C)C(=O)/C=C/c1ccc(/C=C/C(=O)C(C)(C)CN(CC)CC)cc1,nt,nt,nt,59.2*,-2.7,nt
COCCNc1c(-c2cc3ccc(C)c(C)c3[nH]c2=O)nc2ccccn12,-1.5,-0.6,-1.0,16.6,-0.6,-3.2
COc1ccc(CNS(=O)(=O)c2c(C(=O)N3CCCCC3)c(C)n(C)c2C)cc1,-2.4,-0.7,2.6,0.0,3.5,0.9
COC(=O)c1c(N)sc(C(C)=O)c1C,6.9,-1.3,-0.3,43.8*,1.3,-0.2
C=C1CC(COc2ccc3c(C)c(Cl)c(=O)oc3c2)(c2ccccc2)OC1=O (stereo not drawn),nt,nt,nt,19.0,121.3*,nt
COC(=O)c1cccc(-c2ccc(/C=N/N3C(=O)C4C5C=CC(C6CC56)C4C3=O)o2)c1 (stereo not drawn),-5.1,1.6,30.7,7.6,-0.1,-1.1
COc1cc(/C=C/C(=O)c2ccc3c(c2)OCCO3)cc(OC)c1OC,2.5,0.4,28.8,37.3*,-3.1,3.9
Cc1occc1C(=O)N1CCCC(N2CCN(c3cccc(Cl)c3)CC2)C1 (stereo not drawn),-3.3,2.4,0.6,8.7,1.6,0.0
Cc1ccc(C)c(C(=O)Cn2ncc(Cl)c(Cl)c2=O)c1,-7.9,3.0,97.6,5.9,1.8,19.2
Cc1cccc2cc(C#N)c(NCc3ccccc3)nc12,6.8,-0.9,-3.2,-0.9,29.7*,-10.4
CCOC(=O)N1CCC(NC(=O)c2cc(-c3ccc(OC)cc3)nc3ccccc23)CC1,-3.8,-0.6,97.5,18.8,12.5,-2.9
O=C(Cn1cc(COc2c(F)c(F)c(Br)c(F)c2F)nn1)c1ccc(O)cc1,nt,nt,nt,31.1*,0.2,nt
Cn1c(C(=O)NC2CCCCC2)cc2c(=O)n3ccccc3nc21,-7.5,1.3,0.2,12.1,113.8*,-405.1
CC(C)[Si]1(C(C)C)OCC2OC(n3cnc4c(N)ncnc43)C(N)C2O[Si](C(C)C)(C(C)C)O1 (stereo not drawn),nt,nt,nt,2.3,-1.6,nt
N#C/C(=C/c1ccc2c(c1)OCO2)C(=O)Nc1ccc(O)cc1,-2.5,-5.2,-9.2,15.8,-1.4,58.8*
O=C(CC1SC(=O)NC1=O)Oc1ccc(/C=N/NC(=O)c2ccccc2O)cc1 (stereo not drawn),2.1,2.0,nt,41.8*,2.7,5.0
COc1ccc(NC(=O)c2cnc3sccn3c2=O)cc1,1.4,-2.0,-1.8,25.6,2.8,2.6
O=C1CS/C(=N/N=C/c2cccs2)N1Cc1ccc(F)cc1,4.6,1.9,9.3,36.5*,-1.4,1.9
